# Assay results: ChEMBL document CHEMBL4888484, “Replenishing the malaria drug discovery pipeline: Screening and hit evaluation of the MMV Hit Generation Library 1 (HGL1) against asexual blood stage Plasmodium falciparum ,using a nano luciferase reporter read-out” (2022)
# Out of some 150,000 compounds screened, about 540 (0.36%) showed an effect of 50% or more. The list comes from a sample in which strong results are over-represented; it also holds similar structures and randomly drawn compounds.
# Test system: Plasmodium falciparum
# Assay: Primary screen in NF54 nanoGlo assay, in single point, at 2uM, 72h; a lower Z score goes with more inhibition
# Assay type: functional, Erythrocyte
# Settings: timepoint 72 hour
Compound,% Inhibition,Z score
c1cc(-c2nc3ccccc3o2)cc(-c2nc3ccccc3o2)c1,-13%,2.52
O=c1[nH]c2ccsc2c(=O)n1CCc1ccccc1,33%,-4.74
CC1CC(C(=O)N2CCN(C(=O)Cc3c[nH]c4ccccc34)CC2)C1 (stereo not given),-3%,0.48
COc1ccc(-c2nnc(-c3nc(NCc4ccc5c(c4)OCO5)c4ccccc4n3)o2)cc1,-7%,1.27
Cc1cc(-c2ccccc2)[n+]2ccccc2n1,-15%,2.36
CC1CC(C(=O)NCCCn2cn[nH]c2=O)CC(C)(C)C1 (stereo not given),0%,0.05
Cc1ccccc1N1CCN(C(=O)CC[C@@H]2CN(Cc3ccccn3)CC[C@@H]2N2CCOCC2)CC1,2%,-0.27
CC(=O)Nc1ccc(-c2nc(-c3cccnn3)no2)c(C)c1,-22%,2.61
CCc1nc2ccccc2c(C(=O)N2CCN(c3cc(OC)ncn3)CC2)c1C,-13%,1.69
Cc1cccc(CN2CCC[C@H](C(=O)c3ccc4c5c(cccc35)CC4)C2)n1,58%,-11.5
CCc1cc(=O)[nH]c(-n2nc(C3CC3)cc2NC(=O)C2CCCCC2)n1,86%,-14.68
COc1cccc([C@H]2C[C@H](N(C)C(=O)CCCC(F)(F)F)C2)c1,5%,-0.72
C[C@H](Nc1nc2nonc2n2nnnc12)c1ccccc1,27%,-3.54
COc1ccc(C(=O)C[n+]2cc(-c3ccc(OC)cc3)n3c2CCCC3)cc1,65%,-8.89
CCN(CC)CCNCc1cccc(Cl)c1Cl,-2%,0.28
CC(C)c1ncc(CN(C)S(=O)(=O)N(C)C2CCCCC2)cn1,-9%,1.04
CC1(C)C2CCC(C2)C1CC1OCC(C[N+]2(Cc3ccccc3)CCCCC2)O1 (stereo not given),-7%,1.37
CN1C(=O)CC[C@@]12CCN(C(=O)Nc1ccc3c(c1)OCCO3)C2,-5%,0.78
CCOc1ccc(N2C[C@@H](C(=O)NCCc3ccco3)CC2=O)cc1,0%,-0.05
Cc1cccc2c(-c3cc(N)nc(N)n3)c[nH]c12,85%,-9.19
CCNC(=O)N1CC[C@H](Oc2ccc3ccccc3n2)C1,57%,-3
O=C(NCCCn1ccnc1)[C@@H]1Cc2c(ccc3ccccc23)O1,4%,-0.47
CC(C1CC1)n1cc(NC(=O)N2CCC(C(F)(F)F)C2(C)C)cn1 (stereo not given),-10%,1.23
COc1cccc(-c2cc(O)cc(CC[C@H]3CCCCN3)c2)n1,80%,-13.26
c1ccc(-c2nc3c(c(N4Cc5ccccc5C4)n2)CCNC3)nc1,-4%,0.52

Compound,% Inhibition,Z score
c1cc(-c2ccc(N3CCNCC3)nn2)ccn1,5%,-1.03
CC1CCC(C(C)C)C(OC(=O)Cn2nnc(C(N)=O)n2)C1 (stereo not given),19%,-2.22
COc1ncc(C(=O)NCCCn2ccnc2)cn1,-14%,1.29
O=C(COc1ccc(Cl)cc1)N1CC(=O)N2CCc3ccccc3[C@@H]2C1,-8%,1.08
O=C(Cn1nccn1)N1CCN(Cc2ccc3c(c2)OCO3)CC1,2%,-0.28
CC(Cc1ccccc1Cl)C(=O)NC1CCN(C(=O)Nc2ccccc2)C1 (stereo not given),-1%,0.11
CCn1cc(-c2cc(O)cc(CC[C@H]3CCCCN3)c2)c(C)n1,3%,-0.45
COc1ccc(C(=O)C[n+]2cc(-c3cccc(Br)c3)n(C)c2N)cc1,3%,-0.43
OCCn1nc(Cc2cccs2)nc1CCN1CCCCCCC1,-16%,2.13
COCCCN(CCC(=O)NCCc1ccccc1)C(=O)c1cc(C)oc1C,2%,-0.18
CC(C)[C@H](NC(=O)Nc1cc(Cl)ccc1Cl)c1ncc[nH]1,-5%,0.62
O=C1COc2ccccc2N1Cc1nc(-c2ccc(N3CCOCC3)cc2)no1,-19%,2.51
COc1ccc(-c2cc(C(=O)N[C@H]3CCN(c4ccc(=O)[nH]n4)C3)c(C)n2C)cc1,82%,-5.36
O=C1Cc2cc(S(=O)(=O)Nc3ccccc3C(=O)NCc3ccco3)ccc2N1,-32%,3.76
COc1cc2c(cc1-c1nccn1Cc1noc(C(C)C)n1)OCO2,5%,-0.45
COc1ccc2c(O)cc(-c3ccccc3)nc2c1,37%,-0.12
COc1cc2c(N3CCC([C@H](O)C(=O)NC4CC4)CC3)ccnc2cc1F,-6%,0.61
Cc1ccc2nc(CN3CCS(=O)(=O)C(C)C3C)cn2c1 (stereo not given),-13%,1.17
CCc1cc2c(N3CC(c4ncc(C5CC5)cn4)C3)ncnc2s1,0%,-0.06
Cn1c(C(=O)Nc2cc(F)ccc2NC(=O)c2ccccn2)cc(Cl)c1Cl,-27%,2.71
COc1ccc(-c2cnc3n2CCCC3)cc1,-23%,2.75
Cc1ccc(CNC(=O)CC2CC2)c2cccnc12,-16%,2.46
FC(F)(F)c1ccc(N2CCC(n3ccnn3)CC2)nn1,0%,-0.04
CC(C)N(C)C(=O)C1CCN(C(=O)[C@@H](N)C(C)(C)C)CC1,-1%,0.1
COc1ccc(-c2c(-c3ccc(C)c(C)c3)[nH]c3c2c(=O)[nH]c(=O)n3C)cc1,-4%,0.68
